This is part of a sample that, as a whole, favours compounds with a hit. Of some 83,000 tested, about 20% had one in any assay.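 Cells were grown in 96-well plates and exposed to the test compound at a single concentration for 48 hours; results are reported as percent growth, with values below 10 considered active.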 Values without a mark were called inactive. Calls of active or inactive are those of the source.
Assays:
Experiment in all cases: NCI-60 one-dose screen, 48 h (100 = growth as untreated, 0 = no growth, -100 = all killed)
Conditions in all cases: 10 µM unless noted
NCI-H226 lung = system: NCI-H226 lung
NCI-H322M lung = system: NCI-H322M lung
HOP-62 NSCLC = system: HOP-62 NSCLC
NCI-H460 lung = system: NCI-H460 lung
HOP-92 NSCLC = system: HOP-92 NSCLC
NCI-H522 lung = system: NCI-H522 lung
A549/ATCC NSCLC = system: A549/ATCC NSCLC
786-0 renal = system: 786-0 renal
COLO 205 colon = system: COLO 205 colon

| SMILES | growth (NCI-H226 lung) | growth (NCI-H322M lung) | growth (HOP-62 NSCLC) | growth (NCI-H460 lung) | growth (HOP-92 NSCLC) | growth (NCI-H522 lung) | growth (A549/ATCC NSCLC) | growth (786-0 renal) | growth (COLO 205 colon) |
| --- | --- | --- | --- | --- | --- | --- | --- | --- | --- |
| CC(=O)O[C@H]1CC[C@]2(C)[C@H]3CC=C4[C@@H]5CC(C)(C)CC[C@]5(C(=O)N5CCN(CCC#N)CC5)CC[C@@]4(C)[C@]3(C)CC[C@H]2C1(C)C | 48.9% | 53.3% | 41.2% | -1.52% (active) | 56.7% | 38.9% | 25.6% | 47.4% | 21.1% |
| CCOC(=O)c1nnn(-c2no[n+]([O-])c2-c2ccc(OC)cc2)c1COc1cccc2cccnc12 | 8.91% (active) | 98.8% | 30.6% | 8.47% (active) | 17.6% | -52.7% (active) | 71.9% | 25.8% | -25% (active) |
| NC(=O)c1ccccc1OCC(=O)Nc1ccc(Cl)c(Cl)c1 | 96.3% | 96.8% | 96.8% | 100% | 88.7% | 83.1% | 114% | 109% | 105% |
| Clc1ccc(Nc2ncc(Cc3cccc(Cl)c3Cl)s2)cc1 | 102% | 110% | 108% | – | 89% | 80.2% | 86.7% | 95.2% | 104% |
| Cc1cn(C)cn1 | 108% | 116% | 111% | 106% | 81.8% | 89.3% | – | 97.9% | 125% |
| CC(C)(C)OC(=O)CN1CCc2c(sc3ncnc(N4CCN(c5ccc(F)cc5)CC4)c23)C1 | – | 83.6% | 93.2% | 88.6% | 84% | 82% | 90.3% | 81.8% | 86.4% |
| N#Cc1c(-c2ccccc2)nc2c(c(-c3ccccc3)nn2-c2ccccc2)c1-c1ccc(N2CCCCC2)cc1 | 89.1% | 97.2% | 95.9% | 103% | 98.7% | 98.6% | 87.9% | 98.5% | 104% |
| FC(F)(F)c1[nH]ncc1-c1nc2ccc3[nH]ncc3c2c2c1CCCC2 | – | 3.13% (active) | 1.07% (active) | 5.86% (active) | 31.2% | -16.9% (active) | 0.818% (active) | -23.8% (active) | -8.58% (active) |
| COc1cc2c(c(OC)c1OC)CCC(c1cccc(C(=O)Nc3ccc(Br)cc3)c1)O2 (stereo unspecified) | 62.7% | 50% | 82% | 84% | 17% | 48.8% | 64.2% | 84.1% | 76.5% |
| Cc1sc2nc(NCCN)[nH]c(=O)c2c1C | 84.8% | 83.7% | 99.8% | – | 87.7% | 102% | 101% | 84.2% | 77% |
| C/C(=N\Nc1ccccc1)c1ccc(NC2=CC(=O)c3ccccc3C2=O)cc1 | 80.8% | 79% | 46.1% | – | 113% | 42.9% | 48.5% | 94.1% | 88.2% |
| O=C(/C=C/c1ccccc1)c1ccc(-n2cc(CN3CCN(c4cc5c(cc4F)c(=O)c(C(=O)O)cn5C4CC4)CC3)nn2)cc1 | 73% | 84.4% | 79.6% | – | 79.6% | 80.1% | 88.9% | 54.2% | 108% |
| C1CCC(N2CN3c4nonc4N4CN(C5CCCCC5)CN5c6nonc6N(C2)C3C45)CC1 (stereo unspecified) | 96.4% | 95.6% | 97.2% | 99.4% | 82.1% | 92.1% | 92.4% | 108% | 107% |
| O=C1/C(=C/c2ccc(Cl)cc2)CN(C(=O)C(Cl)Cl)C/C1=C\c1ccc(Cl)cc1 | -24.4% (active) | -70.9% (active) | -61.5% (active) | – | -59.9% (active) | -60.3% (active) | -21.2% (active) | -80.2% (active) | -68.5% (active) |
| CN(C)c1ccc(/C=C2\C=C(c3nc4ccccc4s3)OC2=O)cc1 | 82.2% | 93.2% | 91.7% | 95.2% | 77.8% | 89.4% | 94.7% | 102% | 102% |
| COc1cc(N2C(=O)[C@H](Cl)C2c2ccc(SC)cc2)cc(OC)c1OC (stereo partly specified) | 53.8% | 42.9% | 23.1% | – | -0.311% (active) | -7.37% (active) | 11.1% | -0.223% (active) | -45.6% (active) |
| CCN1C2CCC1/C(=C\c1ccccc1)C(=O)/C2=C/c1ccccc1 | 59.9% | 51.6% | 59.8% | 51.5% | 58.5% | 41.3% | 72.9% | 57.2% | 43.5% |
| CN(C)Cc1ccc(NC(=O)c2cncc(C#Cc3cnc(N)c4ncccc34)c2)cc1C(F)(F)F | 76.7% | 97% | 79.8% | 13.3% | 73.9% | 94.6% | -15.4% (active) | -73.4% (active) | 44.6% |
| CC(=O)c1ccc(-n2cc(CN3CCN(c4cc5c(cc4F)c(=O)c(C(=O)O)cn5C4CC4)CC3)nn2)cc1 | 69.6% | 89.2% | 78.7% | 91.2% | 79.9% | 89.2% | – | 87.9% | 110% |

Reference: PubChem BioAssay (NCI)
